This is an account of results in PubChem BioAssay AID743060 (The Scripps Research Institute Molecular Screening Center, 2013).

Structures are written as SMILES.

This test in a line: T. brucei methionyl-tRNA synthetase enzyme inhibition – biochemical, radioactivity, round 1, late-stage follow-up (AID 743060). To be noted: purified enzyme, radiolabel aminoacylation, scintillation, 2 h; at 10 µM; stronger effect = higher value.
In general, inhibition refers to the relative decrease from the control value, in per cent. As for `O=C(NCc1nc2ccccc2[nH]1)C1=C[C@@H](c2ccc(Br)cc2)C[C@@H](OCCCCO)O1`, the inhibition is 99.9%.
On to `CC(=O)N(CCc1ccccc1)C1CC(=O)N(c2ccc(Cl)cc2)C1=O` (centres undefined), for which the inhibition was -17.1%.
As for `O=C(NCc1nc2ccccc2[nH]1)C1=C[C@@H](c2ccccc2)C[C@@H](OCc2ccc(CO)cc2)O1`, the inhibition was found to be 94.3%.
Consider `Cc1ccc(CNC(=O)CSc2nnc3c(n2)[nH]c2ccc(C)cc23)cc1`, for which the inhibition worked out at 71.3%.
`CCO[C@H]1OC(C(=O)NCc2nc3ccccc3[nH]2)=C[C@@H](c2ccc(Br)cc2)[C@@H]1CCCO`: the inhibition stood at 81.6%.
For `O=C(Cn1cnc2ccccc21)Nc1cccc([N+](=O)[O-])c1` the value was 91.9%.
For `Brc1cnc2nc(SCc3nc4ccccc4[nH]3)[nH]c2c1` the value was 84.9%.
Consider `O=C(Cn1cc(C(=O)c2ccccc2)c2ccccc21)Nc1cccc(C(F)(F)F)c1`, for which the inhibition turned out to be 65.9%.
For `CCN(C(=O)Cn1cc(C(=O)C(=O)N2CCOCC2)c2ccccc21)c1ccccc1`, the inhibition was -23.7%.
Take `O=C(Cn1cc(C(=O)c2ccco2)c2ccccc21)Nc1cccc(C(F)(F)F)c1`: the inhibition is 89%.
For `O=C(NCc1nc2ccccc2[nH]1)C1=C[C@H](c2ccccc2)C[C@H](OCc2ccc(CO)cc2)O1` the value was 61.8%; for `O=C1CC(N(CCc2ccccc2)C(=S)Nc2ccccc2)C(=O)N1c1ccc(Br)cc1` (centres undefined), 97.3%; for `CCN(CC)C(=O)C(=O)c1cn(CC(=O)N2CCCc3ccccc32)c2ccccc12`, -17.2%.
With `O=C(NCCc1nc2ccccc2[nH]1)c1ccc(Cl)c([N+](=O)[O-])c1`, the inhibition came to 99.6%.
Regarding `CC(C)(C)[C@@H]1C=C(C(=O)NCc2nc3ccccc3[nH]2)O[C@H](OCc2ccc(CO)cc2)C1`, the inhibition came to 84.8%.
Under `COc1ccc(OCC(O)CNC(=O)Nc2ccc(Cl)cc2)cc1` (centres undefined) stands 61.9%; under `O=C(CCC(=O)Nc1cccc([N+](=O)[O-])c1)NN=Cc1cccs1`, 74.3%.
As to `CCCCCCCCCC1NC(C(=O)O)Cc2c1[nH]c1ccccc21` (centres undefined), the inhibition was determined as 93.2%.
For `O=C(NCCc1nc2ccccc2[nH]1)c1ccc(Cl)cc1` the value was 74.2%; for `O=C(NCc1nc2ccccc2[nH]1)C1=C[C@H](c2ccc3c(c2)OCO3)C[C@H](OCCCCO)O1`, 79.4%; for `C[C@H](O)[C@@H]1C(=O)N2CCc3c([nH]c4ccccc34)[C@@H]2C[C@@H]1N(C)Cc1ccc2c(c1)OCO2`, 80.4%.
As to `Cc1cccc(NC(=O)C2CC(=O)n3c(nc4ccccc43)N2)c1` (centres undefined), the inhibition turned out to be 8.95%.
Under `O=C(Cn1cc(C(=O)C(=O)N2CCOCC2)c2ccccc21)NCc1ccccc1` stands 16.7%; under `O=C(CSC1CC(=O)N(c2cccc(Cl)c2)C1=O)Nc1ccc(Br)cc1` (centres undefined), 79.9%; under `O=C(CC=NOCc1ccc([N+](=O)[O-])cc1)Nc1ccc(Cl)cc1`, 86.5%.
Take `CC(C)OCCCN1CC(=O)N2C(c3cccc([N+](=O)[O-])c3)c3[nH]c4ccccc4c3C[C@H]2C1=O` (some centres undefined): the inhibition is 93.1%.
Regarding `O=C(NCc1nc2ccccc2[nH]1)C1=C[C@H](c2ccc(Br)cc2)C[C@H](OCc2ccc(CO)cc2)O1`, the inhibition amounted to 94.6%.
Take `COc1ccc2[nH]c3nc(SCC(=O)Nc4ccc5c(c4)OCO5)nnc3c2c1`: the inhibition amounted to 65.6%.
For `Clc1ccc(OCCSCc2nc3ccccc3[nH]2)cc1` the value was 44.8%; for `O=C(CSc1nnc2c(n1)[nH]c1ccc(Br)cc12)NCc1ccccc1`, 59.7%; for `O=C(NCc1nc2ccccc2[nH]1)C1=C[C@H](c2ccc(Br)cc2)C[C@H](OCCCCO)O1`, 94.3%.
Regarding `O=C(NNC(=O)c1ccc(-n2cncn2)c([N+](=O)[O-])c1)c1ccc(Cl)cc1`, the inhibition stood at 73%.
`COc1ccc(CCN(C(=S)Nc2ccccc2)C2CC(=O)N(c3ccc(Cl)cc3)C2=O)cc1` (centres undefined): the inhibition came to 99.4%.
As to `COc1ccccc1NC(=O)Cn1cc(C(=O)C(=O)N2CCOCC2)c2ccccc21`, the inhibition is -13.7%.
